Screening results deposited in PubChem by several laboratories.
NTR1 agonist = agonists of human NTR1, primary screen, imaging, U2OS cells, beta-arrestin-GFP, high content; Neurotensin receptor type 1 (Homo sapiens), P30989; NTR1-U2OS beta-arrestin-GFP spot imaging, agonist mode; activation, % at 20 µM; actives 0.17% (n = 330,000); AID 493036, 2011;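 active = activation at or above 40% of the spot to cytoplasm intensity ratio, with at least 20 cells analyzed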
Target sequence (P30989 whole entry, looked up): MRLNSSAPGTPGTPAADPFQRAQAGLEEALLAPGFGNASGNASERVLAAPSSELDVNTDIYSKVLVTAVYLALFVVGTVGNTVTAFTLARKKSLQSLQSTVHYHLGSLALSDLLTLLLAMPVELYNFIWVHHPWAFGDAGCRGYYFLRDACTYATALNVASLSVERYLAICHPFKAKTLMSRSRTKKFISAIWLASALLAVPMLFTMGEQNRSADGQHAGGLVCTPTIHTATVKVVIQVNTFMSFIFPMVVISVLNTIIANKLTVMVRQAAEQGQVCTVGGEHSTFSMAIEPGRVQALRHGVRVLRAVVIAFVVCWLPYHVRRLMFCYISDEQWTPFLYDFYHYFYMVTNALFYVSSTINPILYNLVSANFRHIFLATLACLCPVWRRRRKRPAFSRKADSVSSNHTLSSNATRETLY
AHR act = AHR activators, primary screen, cell-based, luminescence, luciferase reporter, human; actives 2.5% (n = 320,000); AHR-responsive luciferase reporter cells; activation, % at 5 µM; in the data active = activation above about 47%
APOBEC3G inh = APOBEC3G DNA deaminase inhibitors, primary screen, biochemical, fluorescence, single-stranded DNA substrate, uHTS | inhibition, % at 20 µM | recombinant A3G, ssDNA deamination FAM/TAMRA fluorescence | DNA dC->dU-editing enzyme APOBEC-3G (Homo sapiens), Q9HC16 | actives 0.28% (n = 330,000) | AID 493012, 2011;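 active = inhibition of at least 40% at 20 µM, with no more than 30% in the related APOBEC3A deaminase screen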
APOBEC3A inh = APOBEC3A ssDNA deaminase inhibitors, primary screen, selectivity assay for APOBEC3G inhibitor project, biochemical, FAM/TAMRA oligo cleavage fluorescence; DNA dC->dU-editing enzyme APOBEC-3A (Homo sapiens), P31941; recombinant A3A, FAM/TAMRA ssDNA deamination fluorescence; inhibition, % at 20 µM; actives 0.41% (n = 330,000);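 active = at least 40% inhibition at 20 µM here, with at most 30% in a related deaminase screen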
Target sequence (P31941 whole entry, looked up): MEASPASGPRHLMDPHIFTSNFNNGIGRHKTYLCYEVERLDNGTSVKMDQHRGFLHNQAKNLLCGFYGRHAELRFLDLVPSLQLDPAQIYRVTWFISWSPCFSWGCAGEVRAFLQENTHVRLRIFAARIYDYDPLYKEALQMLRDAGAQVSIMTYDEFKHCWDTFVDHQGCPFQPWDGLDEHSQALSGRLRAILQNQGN
A3G conf = APOBEC3G deaminase inhibitor retest, confirmation, biochemical, fluorescence, single-stranded DNA substrate, single concentration; shares compounds with APOBEC3G inh; recombinant A3G ssDNA deaminase, UDG/FAM-TAMRA fluorescence; inhibition, % at 20 µM; actives 72% (n = 890);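 active = inhibition reaching a set limit in any replicate at 20 µM, the limit being 80% of the first screen's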
UDG A3G counter = E. coli UDG inhibitors, confirmation, counter-screen for APOBEC3G inhibitor project, biochemical, single concentration, fluorescence, FAM/TAMRA oligo. UDG counterscreen. 710 tested, under 10 active. shares compounds with APOBEC3G inh. AID 504715, 2011. inhibition, % at 20 µM;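 active = compounds giving 40% or more inhibition at 20 µM in any one of the three replicates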;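 note: inhibitors lower the FAM signal released by uracil excision and alkaline cleavage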
Of the large screens only hits and unclear results are named; the others gave an inactive call (follow-up assays come after a bar, where shown). Hits are enriched below; roughly 3.2% of the tested compounds scored in any of these assays.

C=C(C)C(=O)Nc1cccc(C2=NOC3(C2)C[C@H](C(N)=O)N(C(=O)/C=C/C)C3)c1 (some centres not stated)	APOBEC3G inh 86.3 | A3G conf 91.3 | UDG A3G counter inactive
CCN1CCN(C(=S)c2ccc(Cl)cc2)CC1	APOBEC3G inh 68 | A3G conf 75 | UDG A3G counter inactive
COc1ccccc1NC(=O)CN1CCN(C(=O)C2CCCO2)CC1 (configuration not stated)	none
CCC(=O)NC1=C(Cl)C(=O)C(NC(=O)CC)=C(Cl)C1=O	APOBEC3G inh 86.6 (no result: AHR act) | A3G conf 95.7 | UDG A3G counter inactive
COc1ccccc1C(=O)Nc1sc2c(c1C#N)CCC2	none
CCN(C(=O)CCN1C(=O)S/C(=C\c2ccccc2)C1=O)C1CCS(=O)(=O)C1 (configuration not stated)	none
C=CCn1c(CSc2ccccc2[N+](=O)[O-])n[nH]c1=S	APOBEC3G inh 46 | A3G conf 68 | UDG A3G counter inactive
CCCCc1ccc(CC(=O)Nc2cc(S(=O)(=O)N3CCOCC3)ccc2O)cc1	none
Cc1cccn2c(=O)c(/C=C(\C#N)C(=O)NCc3ccccc3)c(N3CCC(C(N)=O)CC3)nc12	none
O=C(Cc1c(F)cccc1Cl)N1CCN(S(=O)(=O)c2cccc(F)c2)CC1	none
O=S(=O)(Nc1cc(Sc2ncn[nH]2)c(O)c2ccccc12)c1ccccc1	APOBEC3G inh 61 (no result: AHR act) | A3G conf 89 | UDG A3G counter inactive
CCOC(=O)c1c(NC(=O)c2ccccc2)sc2c1CCc1ccccc1-2	APOBEC3G inh 57.6 | A3G conf 16.4 | UDG A3G counter inactive
Cc1cc(C)n2c(=S)[nH]nc2n1	APOBEC3G inh 92 | A3G conf 90 | UDG A3G counter inactive
Nn1c(SCC(=O)Nc2cccnc2Cl)nnc1-c1ccccc1	APOBEC3G inh 46.3 | A3G conf 62.6 | UDG A3G counter inactive
COc1cc(C(=O)N2C(=O)CCC2=O)cc(OC)c1OC	APOBEC3G inh 57.2 | A3G conf inactive | UDG A3G counter inactive
COc1ccc(NC(=O)N(C)C[C@H]2Oc3ccc(NC(=O)CCN4CCOCC4)cc3C(=O)N([C@H](C)CO)C[C@@H]2C)cc1	none
CCC(NS(=O)(=O)c1ccc2c(c1)NC(=O)C(C)C(=O)N2)c1cccs1 (configuration not stated)	none
CC(=O)Nc1ccc(NC(=O)CCc2nc3sc4c(c3c(=O)[nH]2)CCCC4)cc1	none
O=C(COC(=O)c1cc(=O)c2ccccc2o1)Nc1ccccc1F	none
CC(=O)Nc1cc(OC(C)=O)c2nonc2c1OC(C)=O	APOBEC3G inh 75.6 | A3G conf 69.8
NS(=O)(=O)c1cccc(NC(=O)COC(=O)C2(c3cccc(F)c3)CCCC2)c1	none
C=CCN1C(=O)C2C(C(=O)NC3CCCC3)C3C=CC2(O3)C1C(=O)NC1CCCC1 (configuration not stated)	none
CCOC(=O)c1sc(NC(=O)C(C)C)c(C#N)c1C	APOBEC3G inh 57 | A3G conf 64 | UDG A3G counter inactive
C(=N\N(c1ccccc1)c1ccccc1)/c1ccc(N2CCOCC2)s1	none
N#Cc1cc2c([nH]c1=S)CCCC2	APOBEC3G inh 67 | A3G conf 78 | UDG A3G counter inactive
CCOc1ccc(N2C(=O)CC(Sc3n[nH]c(-c4ccccc4)n3)C2=O)cc1 (configuration not stated)	APOBEC3G inh 46.1 | A3G conf 46.5 | UDG A3G counter inactive
Cc1ccccc1S(=O)(=O)Nc1ncc(C(F)(F)F)cc1Cl	none
S=c1[nH]c2ccccc2n1Cc1ccccc1	APOBEC3G inh 49.7 | A3G conf 53.8 | UDG A3G counter inactive
Cn1cnnc1SCC(=O)NC1CCCN(Cc2ccccc2F)C1 (configuration not stated)	none
Cc1ccc(/C=N/n2c(-c3ccncc3)n[nH]c2=S)s1	APOBEC3G inh 49 | A3G conf 82 | UDG A3G counter inactive
CCOC(=O)c1c(NC(=O)c2ccccc2Cl)sc2c1CCc1ccccc1-2	APOBEC3G inh 56.8 | A3G conf 75.1 | UDG A3G counter inactive
COc1ccc(-c2csc(NC(=O)c3nc(-c4ccccc4)oc3C)n2)cc1	none
Cc1[nH]n(C(N)=S)c(=O)c1N=Nc1ccc(S(=O)(=O)N2CCCC2)cc1	none
C=C(C)C(=O)Nc1cccc(C2=NOC3(C2)C[C@@H](C(N)=O)N(C(=O)/C=C/CC)C3)c1 (some centres not stated)	APOBEC3G inh 91.4 | A3G conf 92.8 | UDG A3G counter inactive
CCSc1nc2cc(S(=O)(=O)N3CCOCC3)ccc2o1	APOBEC3G inh 62.1 | A3G conf 45.1 | UDG A3G counter inactive
CC(C)(C)NC(=O)CSc1ncccc1-c1nc2ccccc2[nH]1	none
Cc1cc(C)c2c(=O)n(CC(=O)NC3CCCC3)sc2n1	APOBEC3G inh 51 | A3G conf 83 | UDG A3G counter inactive
CCOC(=O)c1[nH]cnc1C(=O)N1CCC(C)CC1	none
Cc1ccc(-n2c(SCC(=O)NCC3CCCO3)nc3ccccc3c2=O)cc1C (configuration not stated)	none
Cc1occc1C(=O)Nc1nccs1	none
CN(C(=O)CSc1cc(C(=O)c2nccn2C)c2ccccc2n1)c1ccccc1	none
COc1ccc(C2CC(=O)N3CN(c4ccc(C)c(Cl)c4)CSC3=C2C#N)cc1 (configuration not stated)	APOBEC3G inh 52 | A3G conf 52
O=C1C=CC(=O)C(C2=C3C(=O)N(CCc4ccccc4)CC(=O)N3CCC2)=C1	APOBEC3G inh 90 | A3G conf 93 | UDG A3G counter inactive
Cc1nc2ccc(Nc3nc4cc(S(=O)(=O)N5CCOCC5)ccc4o3)cc2s1	APOBEC3G inh 56.1 | A3G conf 46.6 | UDG A3G counter inactive
CCCCN1C(=O)C2(NNc3ccccc3O2)c2ccccc21 (configuration not stated)	AHR act 69.0, APOBEC3G inh 42.9 | A3G conf inactive
Cc1ccc(C)c(NC(=O)CN(C)C(=O)c2ccc(-n3cncn3)c([N+](=O)[O-])c2)c1	APOBEC3G inh 68.9 | A3G conf inactive | UDG A3G counter inactive
CC(NC(=S)N1CCN(c2ccccc2)CC1)c1ccccc1 (configuration not stated)	none
Cc1cccc(/C=N/n2c(-c3ccncc3)n[nH]c2=S)c1	APOBEC3G inh 79 | A3G conf 99 | UDG A3G counter inactive
